Over roughly 33,000 sequences, “E-score (-0.5 to 0.5)” has its median near -0.0014; the highest 2% begin near 0.25. This excerpt belongs to a sample that is enriched for the highest values.
Biological target: T1, Cad1 (UniProt P24813)
T1 sequence: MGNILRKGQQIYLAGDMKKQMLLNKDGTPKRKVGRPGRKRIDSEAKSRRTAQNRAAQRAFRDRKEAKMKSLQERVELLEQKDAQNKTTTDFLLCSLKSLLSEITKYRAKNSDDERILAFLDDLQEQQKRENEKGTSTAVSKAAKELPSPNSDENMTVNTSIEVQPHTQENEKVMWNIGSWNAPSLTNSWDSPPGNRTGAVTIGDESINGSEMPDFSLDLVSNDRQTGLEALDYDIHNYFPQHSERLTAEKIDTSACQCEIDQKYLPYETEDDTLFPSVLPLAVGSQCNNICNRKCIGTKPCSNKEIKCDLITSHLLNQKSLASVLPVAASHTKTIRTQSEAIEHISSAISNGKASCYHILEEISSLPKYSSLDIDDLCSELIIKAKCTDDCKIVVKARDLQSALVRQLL
Assay: PBM E-score (8-mer binding enrichment) (E-score (-0.5 to 0.5)); higher = stronger / more preferred TF binding
Details: protein concentration: 100 nM; construct: GST-full length
Method: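 Universal 'all 10-mer' protein binding microarrays (Agilent AMADID 015681) probed with GST-tagged S. cerevisiae TFs (full-length or DBD) made by in vitro transcription/translation (PURExpress), about 100-200 nM. Bound TF was detected with fluorescent anti-GST. Each ungapped 8-mer (which stands for itself and its reverse complement) is scored by the PBM enrichment score (E-score), a modified Wilcoxon-Mann-Whitney statistic from -0.5 to +0.5, computed with the Universal PBM Analysis Suite. Scale: above 0.35 generally sequence-specific binding.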

Sequence	PBM E-score
ACTAATTG	0.197
AATACACC	0.255
ATGAGTAC	0.0206
AATAAATG	0.0809
CTTAATAA	0.383
CTAGCTTC	0.0393
CAAATATC	0.261
GAACACTA	0.0513
TCGCGAAA	0.168
ACACCTGC	0.0761
GTCTCCTA	-0.194
GGCAGTCA	-0.00415
CGGCTAAA	-0.0162
CTATCAAC	0.219
GCGATCGC	0.241
AGCAATCC	-0.214
CGACCTAG	0.0727
GAGTAACA	-0.00744
AATATCGA	0.242
CCGTAATC	0.143
ATTTCTCC	-0.0308
ATGCCTTA	-0.158
CAAGTACG	-0.268
AATCTCCC	-0.277
ACGTAAGT	-0.102

Sequence	PBM E-score
AGAGCCAG	-0.239
AATTATGT	0.167
CAGCTAAA	-0.121
CGGCACAA	-0.103
AATATTTC	0.264
ACAGCATG	-0.053
GATATGGA	0.266
CTTTGTCA	0.278
CGCGCTTC	0.0321
AACGGAAA	0.219
TATATTAA	0.326
TAGGTCGA	0.131
CTACCTGA	-0.0406
AATTATCA	0.266
AGAACAGC	0.00791
CACGATGC	-0.0719
GGTGAAAC	-0.0742
ACAAATAG	0.182
AACTTATT	0.142
CAAGCGCC	-0.119
AATTATGG	0.216
ATCAATTA	0.255
CCTGATGA	0.0887
AGAGCCCT	-0.122
CTCGAAGC	0.00892

Sequence	PBM E-score
AAATATTC	0.249
AATCGCGT	0.107
GTCGATTA	0.115
CCTTGGGA	-0.00782
AGGTAAAG	0.267
AAACCCAG	0.0892
CAGGCTAA	-0.266
ACGGCATA	0.16
GTACTCAC	0.158
AAATCGGG	0.0578
CGCTATGA	0.119
ATCAATCA	0.13
AGATACAA	0.256
ATGTGCCC	-0.071
CTAATCGA	0.315
ATTGTACA	0.106
TAACAATA	0.165
TGCTCCAA	0.0768
CTATTACC	-0.0596
CAACTGTC	0.0813
AAACGTAC	0.0592
TCTTCAAA	-0.0389
AATGCGCT	0.0389
TGACAAAA	0.251
GCAAATCA	0.101

Sequence	PBM E-score
AGCGCGGC	0.0398
CCCTATAG	-0.143
TTAATTAA	0.0562
GTTAACTA	0.274
GATAAGCA	0.154
ACACGCCC	-0.0578
GGCGCTAA	-0.0255
TGTATACA	0.272
ATAATCAT	0.252
ACAGAAAA	0.281
TGGAACAA	0.144
CTGCTTAA	0.0117
AACCGCTT	0.0439
CGAACCGA	0.262
CCGCGAAA	0.0147
AGTCACTA	0.0232
AAGAAGCG	-0.184
AGACTCAG	0.0244
ATTACGAA	0.327
AATAAGAA	0.252
CGTACCAA	0.256
TGCGGCCA	-0.03
AAGCGACT	-0.0195
CTCACGTA	-0.0707
CCCTAGGC	-0.079

Sequence	PBM E-score
AAACTCAA	0.163
CCAGGCGC	-0.0648
AGAAGGTA	0.103
AATTTTGT	0.143
AATCGGAA	0.211
GCCGGGAC	-0.0972
TCCTGACA	0.125
ACACGAAT	0.0874
AGCTCCAC	-0.0867
CATTAGTC	0.217
CATCAGCA	0.01
AGAATACA	0.0745
GGCGGCTA	0.0654
CCAATTGC	-0.114
CGTCGACG	0.103
ATTACAAT	0.104
GAGAGAAA	0.14
ACTAATAA	0.226
AATCGACA	0.304
ATGCGCAA	0.107
CTTAATTA	0.152
ATAAGCGA	0.287
AGCTAGCA	-0.0255
AATAATTA	0.336
ATAATCCA	0.252

Sequence	PBM E-score
CACCGTGC	0.161
GTTTGTTA	0.202
CTTATAAG	-0.047
AAAGCCAA	-0.0764
GTAGATAA	0.251
GTCATGAA	0.0483
AGAGAATA	0.0902
CACTAATG	-0.0516
CACCGCCC	-0.0109
ACGCTGAC	0.3
ATACTAAA	0.231
GTGTTTAA	0.233
TCTGAACA	0.184
CTCAGCAA	0.106
CTATTTAA	-0.0377
AGCGATCG	0.216
ATCTTCAC	-0.0332
CGATACAC	0.00183
AACGGGAA	0.00234
TAGTATCA	0.265
AATAAAAT	0.166
ACTAAAAT	0.255
ATTAGATA	0.211
AAACTCAG	-0.00451
AATCCGAA	-0.0355

Sequence	PBM E-score
AATATCGG	0.183
CCGGGGAC	-0.235
ATGTCTGA	0.129
ACTAGAGA	-0.224
ACCTCGGG	-0.173
CCTGCCTA	-0.0584
ATTACGTG	0.163
ACCAGAGG	-0.164
CATAGCAC	-0.0299
AAGGGGGT	-0.389
AGTTGAGA	-0.0203
ACCTCTTA	0.153
AACTGATA	0.0697
CATATAAG	0.00934
CGAGGTGC	0.142
AAGAATTC	0.0649
GTAAGCAC	0.163
ATTTGTCG	0.147
ATGGACCC	-0.0809
CGCGTGAC	0.056
TCATATCA	0.0259
GACGAAAC	0.144
